According to article PMC7862700, “An all-to-all approach to the identification of sequence-specific readers for epigenetic DNA modifications on cytosine”:

Key:
Assay in all cases: DAPPL (digital affinity profiling via proximity ligation, sequencing); 10 mM Tris-HCl pH 7.5, 50 mM NaCl, 1 mM DTT, 4% glycerol, room temperature, 30 min; GST-TFs on glutathione beads, 16-mer random dsDNA library, 0.1% formaldehyde crosslink after washing; high values mean tight binding
[1] = target: T1, FEV (Homo sapiens, UniProt Q99581 1-238); settings: protein: recombinant; tags: N-terminal GST; dsDNA, one strand shown
T1 sequence: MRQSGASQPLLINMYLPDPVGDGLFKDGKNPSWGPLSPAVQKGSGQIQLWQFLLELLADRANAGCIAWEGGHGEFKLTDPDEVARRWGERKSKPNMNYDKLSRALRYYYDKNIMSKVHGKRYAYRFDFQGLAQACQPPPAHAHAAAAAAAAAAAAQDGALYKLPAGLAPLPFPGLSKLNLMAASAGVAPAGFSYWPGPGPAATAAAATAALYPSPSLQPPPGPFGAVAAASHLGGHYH
Method in brief: (§1)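 Human transcription factors carrying a GST fusion were produced in yeast, bound to glutathione beads, tagged with DNA barcodes and pooled together with a tag-only sample. Each pool was held with 200 nmole of a random double-stranded 16-mer DNA library in Tris/NaCl/DTT/glycerol buffer for 30 min at room temperature, then washed, crosslinked in 0.1% formaldehyde, proximity-ligated with BsaI/T4 ligase (1 h, 37 °C), PCR-amplified and sequenced on an Illumina NextSeq500. Binding signal is the read frequency of each hexamer for a given factor divided by its frequency in the tag-only sample.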

[2] = target: ETV5 (Homo sapiens, UniProt P41161 1-510); settings: protein: recombinant; tags: N-terminal GST; dsDNA, one strand shown
Method in brief: as §1

[3] = target: HSF1 (Homo sapiens, UniProt Q00613 1-529); settings: protein: recombinant; tags: N-terminal GST; chain copies: 3; dsDNA, one strand shown
Method in brief: as §1

[4] = target: T2, SPIC (Homo sapiens, UniProt Q8N5J4 1-248); settings: protein: recombinant; tags: N-terminal GST; dsDNA, one strand shown
T2 sequence: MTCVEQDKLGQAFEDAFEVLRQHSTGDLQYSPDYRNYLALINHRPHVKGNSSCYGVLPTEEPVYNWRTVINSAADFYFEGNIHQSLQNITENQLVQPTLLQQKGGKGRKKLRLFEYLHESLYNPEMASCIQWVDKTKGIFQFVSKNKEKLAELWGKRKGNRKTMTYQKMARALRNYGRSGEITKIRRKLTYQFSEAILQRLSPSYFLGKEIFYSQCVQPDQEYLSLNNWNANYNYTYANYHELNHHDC
Method in brief: as §1

[5] = target: ELF4 (Homo sapiens, UniProt Q99607 1-663); settings: protein: recombinant; tags: N-terminal GST; dsDNA, one strand shown
Method in brief: as §1

[6] = target: T3, ELK4 (Homo sapiens, UniProt P28324-2 1-405); settings: protein: recombinant; tags: N-terminal GST; dsDNA, one strand shown
T3 sequence: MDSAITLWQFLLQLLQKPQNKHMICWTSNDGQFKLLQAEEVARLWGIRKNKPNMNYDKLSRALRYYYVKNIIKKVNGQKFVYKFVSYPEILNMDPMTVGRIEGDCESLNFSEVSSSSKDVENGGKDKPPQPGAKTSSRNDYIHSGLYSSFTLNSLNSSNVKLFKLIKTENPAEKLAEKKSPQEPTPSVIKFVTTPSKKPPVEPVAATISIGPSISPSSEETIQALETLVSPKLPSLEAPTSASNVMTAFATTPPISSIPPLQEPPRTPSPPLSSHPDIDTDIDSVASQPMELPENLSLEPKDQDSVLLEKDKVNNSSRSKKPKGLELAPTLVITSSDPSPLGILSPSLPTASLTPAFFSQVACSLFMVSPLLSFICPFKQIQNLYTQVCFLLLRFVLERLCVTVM
Method in brief: as §1

[7] = target: T4, ETV2 (Homo sapiens, UniProt O00321 1-342); settings: protein: recombinant; tags: N-terminal GST; dsDNA, one strand shown
T4 sequence: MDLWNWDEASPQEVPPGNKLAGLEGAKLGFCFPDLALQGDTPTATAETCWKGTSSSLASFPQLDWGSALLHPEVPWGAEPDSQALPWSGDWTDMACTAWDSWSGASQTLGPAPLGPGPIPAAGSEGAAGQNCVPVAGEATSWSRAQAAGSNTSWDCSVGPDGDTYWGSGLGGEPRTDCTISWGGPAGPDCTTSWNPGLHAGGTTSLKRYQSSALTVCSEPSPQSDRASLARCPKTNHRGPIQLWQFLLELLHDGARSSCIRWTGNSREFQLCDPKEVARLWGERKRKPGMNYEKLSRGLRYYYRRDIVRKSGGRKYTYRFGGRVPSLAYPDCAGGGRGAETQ
Method in brief: as §1

[8] = target: T5, ELF3 (Homo sapiens, UniProt P78545 1-371); settings: protein: recombinant; tags: N-terminal GST; dsDNA, one strand shown
T5 sequence: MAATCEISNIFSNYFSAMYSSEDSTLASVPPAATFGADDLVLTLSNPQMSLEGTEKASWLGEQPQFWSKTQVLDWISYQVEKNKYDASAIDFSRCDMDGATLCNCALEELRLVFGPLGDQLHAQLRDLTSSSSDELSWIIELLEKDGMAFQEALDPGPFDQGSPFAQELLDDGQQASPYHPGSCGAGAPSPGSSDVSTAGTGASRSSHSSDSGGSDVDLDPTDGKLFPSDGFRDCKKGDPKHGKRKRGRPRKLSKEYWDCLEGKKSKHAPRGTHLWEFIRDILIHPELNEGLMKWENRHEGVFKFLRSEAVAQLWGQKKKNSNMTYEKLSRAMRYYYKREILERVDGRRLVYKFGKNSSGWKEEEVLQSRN
Method in brief: as §1

[9] = target: CRX (Homo sapiens, UniProt O43186 1-299); settings: protein: recombinant; tags: N-terminal GST; dsDNA, one strand shown
Method in brief: as §1

[10] = target: ETV1 (Homo sapiens, UniProt P50549 1-477); settings: protein: recombinant; tags: N-terminal GST; dsDNA, one strand shown
Method in brief: as §1

Chain of ETV5 (P41161 whole entry): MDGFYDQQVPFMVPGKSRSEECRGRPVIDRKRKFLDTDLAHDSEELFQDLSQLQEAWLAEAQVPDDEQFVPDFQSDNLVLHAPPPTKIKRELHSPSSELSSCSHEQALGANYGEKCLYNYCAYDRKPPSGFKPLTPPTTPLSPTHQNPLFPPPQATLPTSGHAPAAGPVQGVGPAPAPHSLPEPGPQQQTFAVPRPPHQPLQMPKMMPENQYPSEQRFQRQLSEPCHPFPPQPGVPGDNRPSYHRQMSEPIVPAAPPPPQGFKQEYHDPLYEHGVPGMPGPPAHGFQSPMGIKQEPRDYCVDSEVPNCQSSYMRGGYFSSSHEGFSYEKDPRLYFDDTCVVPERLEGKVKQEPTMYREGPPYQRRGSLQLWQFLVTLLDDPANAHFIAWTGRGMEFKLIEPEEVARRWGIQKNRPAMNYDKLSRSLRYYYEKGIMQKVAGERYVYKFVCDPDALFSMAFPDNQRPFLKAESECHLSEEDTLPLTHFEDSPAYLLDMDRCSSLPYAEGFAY
Chain of CRX (O43186 whole entry): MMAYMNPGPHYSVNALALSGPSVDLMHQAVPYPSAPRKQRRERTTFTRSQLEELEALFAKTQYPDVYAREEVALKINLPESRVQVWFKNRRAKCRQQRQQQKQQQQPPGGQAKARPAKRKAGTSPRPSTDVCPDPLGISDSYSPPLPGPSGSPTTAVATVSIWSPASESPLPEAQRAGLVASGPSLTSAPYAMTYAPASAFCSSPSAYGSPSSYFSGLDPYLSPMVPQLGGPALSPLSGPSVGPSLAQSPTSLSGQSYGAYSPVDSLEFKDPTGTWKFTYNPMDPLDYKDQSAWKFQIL
Chain of ETV1 (P50549 whole entry): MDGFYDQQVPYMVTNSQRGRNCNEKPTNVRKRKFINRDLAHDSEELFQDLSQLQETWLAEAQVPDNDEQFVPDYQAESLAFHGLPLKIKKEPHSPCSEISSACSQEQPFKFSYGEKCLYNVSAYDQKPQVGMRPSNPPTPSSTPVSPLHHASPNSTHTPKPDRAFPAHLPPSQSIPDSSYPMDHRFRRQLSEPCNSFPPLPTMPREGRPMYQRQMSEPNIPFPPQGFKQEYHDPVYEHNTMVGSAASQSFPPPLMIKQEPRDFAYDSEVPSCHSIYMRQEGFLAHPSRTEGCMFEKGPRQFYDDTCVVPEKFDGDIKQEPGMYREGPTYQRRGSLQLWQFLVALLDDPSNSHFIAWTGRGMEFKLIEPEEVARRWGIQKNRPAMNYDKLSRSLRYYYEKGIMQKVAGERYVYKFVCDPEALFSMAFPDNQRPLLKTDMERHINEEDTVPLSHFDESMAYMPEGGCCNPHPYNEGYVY
Chain of HSF1 (Q00613 whole entry): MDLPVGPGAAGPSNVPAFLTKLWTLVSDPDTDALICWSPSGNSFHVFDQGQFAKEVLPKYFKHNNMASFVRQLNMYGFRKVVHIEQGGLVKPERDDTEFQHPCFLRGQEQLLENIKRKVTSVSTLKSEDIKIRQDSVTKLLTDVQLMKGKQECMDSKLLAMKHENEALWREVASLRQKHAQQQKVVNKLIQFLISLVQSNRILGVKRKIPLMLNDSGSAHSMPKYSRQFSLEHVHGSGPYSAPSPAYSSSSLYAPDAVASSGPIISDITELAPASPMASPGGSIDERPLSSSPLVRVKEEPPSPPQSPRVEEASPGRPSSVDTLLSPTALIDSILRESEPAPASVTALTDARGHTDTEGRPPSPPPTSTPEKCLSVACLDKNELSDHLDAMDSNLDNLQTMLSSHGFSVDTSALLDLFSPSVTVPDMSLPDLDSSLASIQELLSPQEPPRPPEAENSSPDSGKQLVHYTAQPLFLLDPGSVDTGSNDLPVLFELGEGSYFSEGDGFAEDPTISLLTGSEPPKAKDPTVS
Chain of ELF4 (Q99607 whole entry): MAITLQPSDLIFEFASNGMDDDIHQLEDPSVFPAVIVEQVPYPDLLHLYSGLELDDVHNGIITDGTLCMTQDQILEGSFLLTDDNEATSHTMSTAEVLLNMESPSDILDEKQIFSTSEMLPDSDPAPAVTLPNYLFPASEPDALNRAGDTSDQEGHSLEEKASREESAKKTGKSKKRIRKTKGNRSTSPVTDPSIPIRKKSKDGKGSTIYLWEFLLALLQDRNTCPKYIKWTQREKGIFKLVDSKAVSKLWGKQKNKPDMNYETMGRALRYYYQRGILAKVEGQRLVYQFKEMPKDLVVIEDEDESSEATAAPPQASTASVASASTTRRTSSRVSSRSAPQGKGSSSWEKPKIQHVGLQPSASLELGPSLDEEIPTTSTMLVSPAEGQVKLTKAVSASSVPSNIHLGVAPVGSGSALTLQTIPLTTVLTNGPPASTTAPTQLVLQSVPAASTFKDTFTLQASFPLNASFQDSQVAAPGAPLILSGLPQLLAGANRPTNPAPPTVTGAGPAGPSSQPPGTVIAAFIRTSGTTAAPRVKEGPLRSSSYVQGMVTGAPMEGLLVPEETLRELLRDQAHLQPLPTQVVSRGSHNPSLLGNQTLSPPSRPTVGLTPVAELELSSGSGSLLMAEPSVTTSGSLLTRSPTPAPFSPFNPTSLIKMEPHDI

| Sequence | binding signal [1] | binding signal [2] | binding signal [3] | binding signal [4] | binding signal [5] | binding signal [6] | binding signal [7] | binding signal [8] | binding signal [9] | binding signal [10] |
| --- | --- | --- | --- | --- | --- | --- | --- | --- | --- | --- |
| CAAGAT | 1.02 fold enrichment (6-mer frequency, TF over GST control) | 1.1 fold enrichment (6-mer frequency, TF over GST control) | 1.18 fold enrichment (6-mer frequency, TF over GST control) | 1.14 fold enrichment (6-mer frequency, TF over GST control) | 1.18 fold enrichment (6-mer frequency, TF over GST control) | 1.11 fold enrichment (6-mer frequency, TF over GST control) | 1.09 fold enrichment (6-mer frequency, TF over GST control) | 1.06 fold enrichment (6-mer frequency, TF over GST control) | 1.23 fold enrichment (6-mer frequency, TF over GST control) | 1.06 fold enrichment (6-mer frequency, TF over GST control) |
| TTTCCC | 1.61 fold enrichment (6-mer frequency, TF over GST control) | 1.93 fold enrichment (6-mer frequency, TF over GST control) | 1.57 fold enrichment (6-mer frequency, TF over GST control) | 1.87 fold enrichment (6-mer frequency, TF over GST control) | 1.77 fold enrichment (6-mer frequency, TF over GST control) | 1.47 fold enrichment (6-mer frequency, TF over GST control) | 1.58 fold enrichment (6-mer frequency, TF over GST control) | 1.43 fold enrichment (6-mer frequency, TF over GST control) | 1.43 fold enrichment (6-mer frequency, TF over GST control) | 1.6 fold enrichment (6-mer frequency, TF over GST control) |
| CCCTTC | 1.47 fold enrichment (6-mer frequency, TF over GST control) | 1.54 fold enrichment (6-mer frequency, TF over GST control) | 1.35 fold enrichment (6-mer frequency, TF over GST control) | 1.19 fold enrichment (6-mer frequency, TF over GST control) | 1.49 fold enrichment (6-mer frequency, TF over GST control) | 1.35 fold enrichment (6-mer frequency, TF over GST control) | 1.33 fold enrichment (6-mer frequency, TF over GST control) | 1.46 fold enrichment (6-mer frequency, TF over GST control) | 1.05 fold enrichment (6-mer frequency, TF over GST control) | 1.51 fold enrichment (6-mer frequency, TF over GST control) |
| TCCATT | 1.31 fold enrichment (6-mer frequency, TF over GST control) | 1.36 fold enrichment (6-mer frequency, TF over GST control) | 1.4 fold enrichment (6-mer frequency, TF over GST control) | 1.31 fold enrichment (6-mer frequency, TF over GST control) | 1.29 fold enrichment (6-mer frequency, TF over GST control) | 1.37 fold enrichment (6-mer frequency, TF over GST control) | 1.19 fold enrichment (6-mer frequency, TF over GST control) | 1.27 fold enrichment (6-mer frequency, TF over GST control) | 1.35 fold enrichment (6-mer frequency, TF over GST control) | 1.26 fold enrichment (6-mer frequency, TF over GST control) |
| ACGTTT | 1.22 fold enrichment (6-mer frequency, TF over GST control) | 1.15 fold enrichment (6-mer frequency, TF over GST control) | 1.05 fold enrichment (6-mer frequency, TF over GST control) | 1.29 fold enrichment (6-mer frequency, TF over GST control) | 1.14 fold enrichment (6-mer frequency, TF over GST control) | 1.22 fold enrichment (6-mer frequency, TF over GST control) | 1.18 fold enrichment (6-mer frequency, TF over GST control) | 1.08 fold enrichment (6-mer frequency, TF over GST control) | 1 fold enrichment (6-mer frequency, TF over GST control) | 1.22 fold enrichment (6-mer frequency, TF over GST control) |
| CTCAAG | 1.16 fold enrichment (6-mer frequency, TF over GST control) | 1.14 fold enrichment (6-mer frequency, TF over GST control) | 1.19 fold enrichment (6-mer frequency, TF over GST control) | 1.1 fold enrichment (6-mer frequency, TF over GST control) | 1.19 fold enrichment (6-mer frequency, TF over GST control) | 1.09 fold enrichment (6-mer frequency, TF over GST control) | 1.11 fold enrichment (6-mer frequency, TF over GST control) | 1.22 fold enrichment (6-mer frequency, TF over GST control) | 1.2 fold enrichment (6-mer frequency, TF over GST control) | 1.21 fold enrichment (6-mer frequency, TF over GST control) |
| CTAACA | 1.2 fold enrichment (6-mer frequency, TF over GST control) | 1.26 fold enrichment (6-mer frequency, TF over GST control) | 1.08 fold enrichment (6-mer frequency, TF over GST control) | 1.26 fold enrichment (6-mer frequency, TF over GST control) | 1.2 fold enrichment (6-mer frequency, TF over GST control) | 1.17 fold enrichment (6-mer frequency, TF over GST control) | 1.21 fold enrichment (6-mer frequency, TF over GST control) | 1.28 fold enrichment (6-mer frequency, TF over GST control) | 1.2 fold enrichment (6-mer frequency, TF over GST control) | 1.15 fold enrichment (6-mer frequency, TF over GST control) |
